Coupling enz = counter-screen for Giardia aldolase inhibitors: coupling enzyme system. coupling enzyme system counterscreen, AmpLite Red fluorescence. activity change, negative = inhibition, % at 58.2 µM, hits read low. 290,000 compounds, 0.67% hits; in the data active means activity change below about -30%
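Coupling enzymes only (glyceraldehyde-3-phosphate) + compound, at 57.5 uM final, 10 min RT; add substrate/coupling/AmpLite Red mix, 20 min RT; fluorescence ex 525/em 598 nm. Actives flag coupling-system interference.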
VP16 counter = counter-screen for ROR gamma inhibitors: Gal4-VP16 reporter. Drosophila S2 Gal4-VP16 UAS-luciferase, luminescence, 20 h. Potency, µM (titrated, usually from 53.6 µM), hits mostly inhibitors. 310,000 compounds, 3.5% hits;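 further: Gal4-VP16 expression switched on by copper sulfate through the metallothionein promoter; nearly all actives have a fitted effect of over 50% in size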
RORgamma inh = ROR gamma (mouse) transcription inhibition | Drosophila S2 Gal4-RORgamma UAS-luciferase reporter, 20 h | Potency, µM (highest dose often 53.6 µM), most hits filed as inhibitors | 310,000 compounds, 5.4% hits | AID 2551; further: nearly all actives have a fitted effect of over 60% in size
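Luminescence from a UAS-regulated Photinus luciferase reporter in stably transfected Drosophila Schneider cells is measured; decreased signal marks ROR gamma inhibition. Fusion expression is induced by 700 uM copper sulfate for 20 hr.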
TSHR antagonist = human thyrotropin receptor antagonism | AID 504810 | 330,000 compounds, 0.2% hits | TSHR-expressing cells, TSH-stimulated cAMP HTRF, 2 h; stronger effect = lower value | activity change, negative = inhibition, % at 11.5 µM | P16473;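 active means activity change below a set negative limit, meaning inhibition stronger than a set level, cut at about -70% in these data; inconclusive means activity change between two set negative limits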
Target sequence (P16473 whole entry, looked up): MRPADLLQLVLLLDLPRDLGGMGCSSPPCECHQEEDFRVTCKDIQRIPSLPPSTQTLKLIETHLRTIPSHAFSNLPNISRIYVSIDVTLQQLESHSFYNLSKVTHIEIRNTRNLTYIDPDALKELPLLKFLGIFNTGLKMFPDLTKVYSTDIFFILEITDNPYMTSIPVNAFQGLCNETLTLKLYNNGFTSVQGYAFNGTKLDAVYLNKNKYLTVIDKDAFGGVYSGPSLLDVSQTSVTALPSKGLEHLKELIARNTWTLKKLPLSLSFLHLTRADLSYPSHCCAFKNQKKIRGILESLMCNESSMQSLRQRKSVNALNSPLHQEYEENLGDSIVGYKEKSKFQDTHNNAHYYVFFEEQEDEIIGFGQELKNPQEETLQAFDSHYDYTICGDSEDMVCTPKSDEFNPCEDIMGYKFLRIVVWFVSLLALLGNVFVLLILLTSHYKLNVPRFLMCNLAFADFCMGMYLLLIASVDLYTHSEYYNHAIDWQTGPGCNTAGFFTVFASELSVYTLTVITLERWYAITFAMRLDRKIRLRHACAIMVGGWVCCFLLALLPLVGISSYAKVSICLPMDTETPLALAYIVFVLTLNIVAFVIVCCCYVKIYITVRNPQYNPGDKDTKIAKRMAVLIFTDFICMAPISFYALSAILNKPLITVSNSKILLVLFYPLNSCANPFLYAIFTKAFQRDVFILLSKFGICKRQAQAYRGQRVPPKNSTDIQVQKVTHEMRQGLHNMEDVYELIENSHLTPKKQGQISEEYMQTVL
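Cell-based HTRF cAMP assay; TSHR cells + compound, TSH EC80 (4nM final), 2 h, 37 deg C. Lysis with anti-cAMP cryptate and cAMP-d2, 30 min RT, read 665/620 nm.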
ELG1 repair inh = inhibitors of ELG1-dependent DNA repair in HEK293T cells | HEK293T ELG1-luciferase reporter, luminescence, 16 h; DNA damage induced by 5-fluorouridine | Potency, µM (titrated, usually from 46.1 µM), hits mostly inhibitors | 330,000 compounds, 2.3% hits | AID 504467; further: nearly all actives have a fitted effect of over 55% in size
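Quantitative HTS, concentration-response format. 2,000 cells/well co-treated with 5-fluorouridine and compound, 16 hr in 5% CO2 at 37 °C; ONE-Glo luminescence read after 30 min.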
Hits are given with their value; [ ] = remark or other dose. A selection: hits, their analogues and other compounds. The true share with any hit is near 8%. Unless noted, the call rests on the fitted dose curve; in most records, active means well fitted curve in the direction sought with a large enough effect; inconclusive means small, poorly fitted or top-dose-only effect, or another doubt; inactive means no such curve, though single readings can be large; an effect the other way counts as inactive or inconclusive.

Screening CCN(CC(=O)Nc1ccc2c(c1)OCCO2)c1nc(-c2cccnc2)nc2ccccc12 returned Coupling enz inactive, VP16 counter inactive, RORgamma inh inactive, TSHR antagonist inactive and ELG1 repair inh 13µM.
For COc1ccc(NC(=O)CN2CCN(c3ccccc3F)CC2)cc1 the results were Coupling enz inactive, VP16 counter inactive, RORgamma inh inactive, TSHR antagonist inactive and ELG1 repair inh inactive.
COc1ccc(C2c3ccc4ccccc4c3Oc3ncn(CCCO)c(=N)c32)cc1 (stereo unspecified) was read as Coupling enz inactive, VP16 counter inactive, RORgamma inh 3.98µM, TSHR antagonist inactive and ELG1 repair inh inconclusive.
`O=C(CN1C(=O)c2ccccc2S1(=O)=O)c1ccccc1` gave Coupling enz inactive, VP16 counter 14µM, RORgamma inh 8.9µM, TSHR antagonist inactive and ELG1 repair inh inactive.
COCc1[nH]c(=S)c(C#N)cc1C(=O)OC was read as Coupling enz inactive, VP16 counter inactive, RORgamma inh inconclusive, TSHR antagonist inactive and ELG1 repair inh inactive.
CCOC(=O)Cc1csc(NC(=O)COc2ccc(N(C)S(=O)(=O)c3cccs3)cc2)n1 was read as Coupling enz inactive, VP16 counter inactive, RORgamma inh inactive, TSHR antagonist inconclusive and ELG1 repair inh 18µM.
C=CCN1C(=O)c2ccc(C(=O)NCC(=O)Nc3c(C)cc(C)cc3C)cc2C1=O was read as TSHR antagonist inactive and ELG1 repair inh inactive.
COc1cccc(/C=C2\SC(=S)N(CCC(=O)N3CCCCC3CCO)C2=O)c1 (stereo unspecified) was read as Coupling enz inactive, VP16 counter inactive, RORgamma inh inconclusive, TSHR antagonist inactive and ELG1 repair inh inactive.
For Cc1cccc(NS(=O)(=O)c2cc(C(=O)OC(C)C(=O)NCc3ccc4c(c3)OCO4)ccc2C)c1 (stereo unspecified) the results were Coupling enz inactive, VP16 counter inconclusive, RORgamma inh inconclusive, TSHR antagonist inactive and ELG1 repair inh 23µM.
Screening CCOC(=O)c1[nH]c2ccc(OC)cc2c1NC(=O)CCN1CCc2ccccc2C1 returned Coupling enz inactive, VP16 counter inactive, RORgamma inh inactive, TSHR antagonist inactive and ELG1 repair inh inconclusive.
Screening C=C[C@@]1(C)CC[C@H](O)[C@H]2C(=O)CCC[C@@H]21 returned Coupling enz inactive, VP16 counter inactive and RORgamma inh inactive.
C=CCSc1nnc(NC(=O)CN2C(=O)NC3(CCCC3)C2=O)s1 was read as VP16 counter inactive, RORgamma inh inactive, TSHR antagonist inactive and ELG1 repair inh inactive.
For O=C(CBr)Nc1c2c(nn1-c1ccccc1)CSC2 the results were Coupling enz inactive, VP16 counter inactive, RORgamma inh inactive, TSHR antagonist inactive and ELG1 repair inh inactive.
`CCOc1ccc(-c2c(C(=O)N/N=C/c3ccc(O)cc3)nnn2-c2nonc2N)cc1` gave Coupling enz inactive, VP16 counter inactive, RORgamma inh inactive, TSHR antagonist inactive and ELG1 repair inh inactive.
For CC(C)(C)C(=O)Nc1ccc2c(c1)OCCOCCOc1cc(NC(=O)C(C)(C)C)ccc1OCCOCCO2 the results were Coupling enz inactive, VP16 counter inactive, RORgamma inh inactive, TSHR antagonist inactive and ELG1 repair inh 7.3µM.
`O=C(NC(=S)N1CCc2ccccc21)c1ccccc1Cl` gave Coupling enz inactive, VP16 counter 1µM, RORgamma inh 0.447µM, TSHR antagonist inactive and ELG1 repair inh inconclusive.
Screening CC12CCC(=O)N1C(C(=O)Nc1ccc(Cl)c(S(=O)(=O)N3CCCCC3)c1)CS2 (stereo unspecified) returned TSHR antagonist inactive and ELG1 repair inh inconclusive.
For COc1cccc(CNC(=S)NC2CC2)c1 the results were Coupling enz inactive, VP16 counter inactive, RORgamma inh 10µM, TSHR antagonist inactive and ELG1 repair inh inactive.
`CC1=C/C(=N\NC(=S)NCc2ccccc2)CC1` gave Coupling enz inactive, VP16 counter 3.16µM, RORgamma inh 0.562µM, TSHR antagonist inactive and ELG1 repair inh inactive.
For COc1ncc2nc(-c3ccc(Cl)cc3)c(=O)n(C[C@H]3CCCO3)c2n1 the results were Coupling enz inactive, VP16 counter inactive and RORgamma inh inactive.
COC(=O)CNC(=O)[C@@]1(C)C=C[C@@H](Cc2ccccc2)N1C(C)=O was read as Coupling enz inactive, VP16 counter inactive and RORgamma inh inactive.
O=C(c1cc(C(F)(F)F)cc(C(F)(F)F)c1)N1CCC2(CC1)CN(c1ccccn1)C2 was read as Coupling enz inactive, VP16 counter 16µM and RORgamma inh inactive.
COc1ccc(C(=O)COC(=O)CCNS(=O)(=O)c2ccccc2)cc1Br was read as VP16 counter inactive, RORgamma inh inactive, TSHR antagonist inactive and ELG1 repair inh inactive.
COCCN=C1NN=C(c2cc(C)n(CC3CCCO3)c2C)CS1 (stereo unspecified) was read as Coupling enz inactive, VP16 counter inactive, RORgamma inh inactive, TSHR antagonist inactive and ELG1 repair inh inactive.
S=C(c1cn(Cc2ccccc2)c2ccccc12)N1CCOCC1 was read as Coupling enz inactive, VP16 counter inactive, RORgamma inh 11.2µM, TSHR antagonist inactive and ELG1 repair inh inactive.
Screening COc1ccc(C(=O)COC(=O)CCS(=O)(=O)c2ccc(C)cc2)c(OC)c1 returned TSHR antagonist inactive and ELG1 repair inh inactive.
Screening Brc1cccc(CNCC2CCCO2)c1 (stereo unspecified) returned Coupling enz inactive, VP16 counter inactive, RORgamma inh inactive[1.91 µM], TSHR antagonist inactive and ELG1 repair inh inactive.
`C/C(=N\Nc1nccnc1Cl)c1ccc(F)cc1` gave Coupling enz inactive, VP16 counter 2.8µM, RORgamma inh 5.6µM, TSHR antagonist inactive and ELG1 repair inh inconclusive.
For O=S(=O)(NCC1CCCO1)c1ccc(-c2ccc(S(=O)(=O)NCC3CCCO3)cc2)cc1 (stereo unspecified) the results were Coupling enz inactive, VP16 counter 5.62µM, RORgamma inh 4.47µM, TSHR antagonist inactive and ELG1 repair inh inactive.
Screening Cc1nc2ccc(NC(=S)N3CCCC3)cc2nc1C returned Coupling enz inactive, VP16 counter inactive, RORgamma inh inactive, TSHR antagonist inactive and ELG1 repair inh inactive.
Screening S=C(Nc1ccc(Cl)cc1)N1CCCC1 returned Coupling enz inactive, VP16 counter inactive, RORgamma inh inactive, TSHR antagonist inactive and ELG1 repair inh inactive.
For O=C(Nc1ccccc1)O[C@@H]1C[C@H]2CCC(=O)N3CC[C@@H](C1)[C@@H]23 the results were Coupling enz inactive, VP16 counter inactive, RORgamma inh inactive, TSHR antagonist inactive and ELG1 repair inh inconclusive.
`O=[N+]([O-])c1ccccc1/C=C/C=N/n1c(-c2ccc(Cl)cc2)n[nH]c1=S` gave Coupling enz inactive, VP16 counter inactive, RORgamma inh 8.91µM, TSHR antagonist inactive and ELG1 repair inh inactive.
For CCn1c(COc2ccc(C(C)C)cc2)nnc1SCC(=O)Nc1nccs1 the results were Coupling enz inactive, VP16 counter inconclusive, RORgamma inh 11µM, TSHR antagonist inactive and ELG1 repair inh inactive.

Screening data as filed in PubChem BioAssay.
